# Screens deposited in PubChem by National Center for Advancing Translational Sciences (NCATS).
# An excerpt weighted towards active compounds, which were near 0.8% of everything screened.
# FEN1 inh-1: qHTS Assay for the Inhibitors of Human Flap endonuclease 1 (FEN1) | Recombinant FEN1 flap cleavage, fluorescence, 15 min | P39748 | actives 0.35% (n = 390,000) | Potency, µM (series often up to 114 µM), inactives show at the top dose activity change, negative = inhibition, hits mostly inhibitors | AID 588795, 2011; note: potency is the fitted concentration of half-maximal effect; % is set by controls: 0 for no effect and ±100 for the full control effect; nearly all actives have a fitted effect of over 65% in size
#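 Steps: FEN1 (10 nM) dispensed; compound added by pin tool; 15 min at room temperature; substrate added to 50 nM final; reads at 0 min and 15 min; data normalized and fitted (four-parameter Hill).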
# APE1 inh-1: qHTS Assay for Inhibitors of the Human Apurinic/apyrimidinic Endonuclease 1 (APE1); DNA repair nuclease/redox regulator APEX1 (Homo sapiens), P27695; recombinant APE1, TAMRA/BHQ-2 abasic DNA cleavage fluorescence; Potency, µM (highest dose often 65.8 µM), for inactives: at the top dose activity change, negative = inhibition, hits mostly inhibitors; actives 0.35% (n = 350,000); AID 2517, 2012;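 note: potency is the fitted concentration of half-maximal effect; plate controls were vehicle for no effect and reference inhibitor for full effect; nearly all actives have a fitted effect of over 55% in size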
# Target sequence (P27695 whole entry, looked up): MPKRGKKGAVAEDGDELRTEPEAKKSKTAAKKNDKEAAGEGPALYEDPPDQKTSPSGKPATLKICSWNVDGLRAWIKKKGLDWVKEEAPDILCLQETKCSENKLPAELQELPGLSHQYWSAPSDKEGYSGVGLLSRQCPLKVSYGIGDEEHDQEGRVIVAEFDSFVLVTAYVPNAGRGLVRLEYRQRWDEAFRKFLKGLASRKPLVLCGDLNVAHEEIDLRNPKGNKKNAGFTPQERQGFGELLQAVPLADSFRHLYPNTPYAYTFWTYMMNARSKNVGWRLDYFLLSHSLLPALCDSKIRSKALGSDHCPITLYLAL
#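 Substrate: short duplex with […] THF abasic site, 5'-TAMRA and 3'-BHQ-2, 50 nM final. APE1 at 0.75 nM, preincubated 15 min RT with compound. Fluorescence increase from first to third read measured activity.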
# Tb PGK inh: qHTS Assay to Find Inhibitors of Phosphoglycerate Kinase; Phosphoglycerate kinase, glycosomal (Trypanosoma brucei brucei), P07378; actives 0.043% (n = 380,000); PGK/GAPDH coupled, Kinase-Glo luminescence, 60 min; Potency, µM (series often up to 57.5 µM), for inactives: at the highest dose activity change, negative = inhibition, most hits filed as inhibitors; note: potency is the fitted concentration of half-maximal effect; % is set by controls: 0 for no effect and ±100 for the full control effect; nearly all actives have a fitted effect of over 60% in size
#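 Recombinant glycosomal PGK reaction used 1,3-bisphosphoglycerate generated in-well by GAPDH (100nM final) in 100mM TEA pH 7.6, 5mM MgCl2, 0.01% Tween-20. After 60 minutes at room temperature, ATP was read by Kinase-Glo Plus luminescence end-point.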
# TDP1 block: qHTS Assay for Inhibitors of Tyrosyl-DNA Phosphodiesterase (TDP1) | Tyrosyl-DNA phosphodiesterase 1 (Homo sapiens), Q9NUW8 | recombinant TDP1, AlphaScreen DNA substrate cleavage | Potency, µM (series often up to 130 µM), inactives show top-dose activity change, negative = inhibition, most hits filed as inhibitors | actives 0.28% (n = 350,000) | AID 485290, 2010; note: potency is the fitted concentration of half-maximal effect; % is set by controls: 0 for no effect and ±100 for the full control effect; nearly all actives have a fitted effect of over 40% in size
#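 Compounds were preincubated with Tdp1 (1 nM final) for 15 min at room temperature before substrate (15 nM final) started a 5 min reaction; beads (10 ug/ml final) were then added for 10 min before AlphaScreen detection.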
# Tb PFK block: qHTS Assay to Find Inhibitors of T. brucei phosphofructokinase; ATP-dependent 6-phosphofructokinase (Trypanosoma brucei brucei), O15648; T. brucei PFK, ADP-Glo luminescence; Potency, µM (highest dose often 57.5 µM), without a hit: at the highest dose activity, negative = inhibition, hits mostly inhibitors; actives 0.17% (n = 330,000); AID 485367, 2010;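 note: potency is the fitted concentration of half-maximal effect; 0% = uninhibited 1x PFK enzyme wells and -100% = no-enzyme wells; nearly all actives have a fitted effect of over 60% in size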
# Target sequence (O15648 whole entry, looked up): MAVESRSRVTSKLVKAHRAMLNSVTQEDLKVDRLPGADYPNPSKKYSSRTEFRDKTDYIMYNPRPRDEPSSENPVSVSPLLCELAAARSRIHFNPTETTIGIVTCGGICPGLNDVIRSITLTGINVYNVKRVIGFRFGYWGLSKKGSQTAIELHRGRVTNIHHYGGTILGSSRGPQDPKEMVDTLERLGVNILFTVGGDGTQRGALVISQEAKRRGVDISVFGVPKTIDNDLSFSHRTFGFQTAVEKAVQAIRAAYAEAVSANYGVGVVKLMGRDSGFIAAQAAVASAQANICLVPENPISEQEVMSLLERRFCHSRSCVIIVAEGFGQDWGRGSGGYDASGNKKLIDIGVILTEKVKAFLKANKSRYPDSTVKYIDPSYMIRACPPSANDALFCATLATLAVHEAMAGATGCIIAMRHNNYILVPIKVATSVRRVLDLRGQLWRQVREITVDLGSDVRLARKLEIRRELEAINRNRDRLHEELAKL
#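 PFK 1.25 nM, F6P 0.5 mM, ATP 0.1 mM, 0.1 M TEA pH 8.0, 5 mM MgCl2, 0.01% Tween20, 0.1% BSA; 45 min RT. ADP-Glo readout. qHTS titration up to 57 uM; curves fitted, compounds curve-classed.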
# PI4K2A block: qHTS for small molecular inhibitors of PI4K2A; actives 0.13% (n = 420,000); AID 1346378, 2018; activity change, negative = inhibition, % at 76.9 µM; purified PI4K2A, ADP-Glo luminescence, 1 h; active compounds read low; in the data active = activity change below about -50%; inconclusive = mostly about -30% to -49%;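 note: -100% = wells without enzyme as full effect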
#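 PI4K2A activity was measured by ADP-Glo luminescence: enzyme (4 ug/mL stock) and phosphatidylinositol (1.2 mM stock) in Tris pH 7.5/MgCl2/EGTA/Triton X-100 buffer were reacted with ATP (300 microM stock) for one hour at ambient temperature.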
# APE1 dye cs: Counterscreen for APE1 Inhibitors: Fluorescent Dye Displacement Assay. shares compounds with APE1 inh-1. DNA fluorescent dye displacement counterscreen, fluorescence. Potency, µM (series often up to 28.5 µM), inactives show top-dose activity change, negative = inhibition, hits mostly inhibitors. AID 2564, 2010. actives 7% (n = 480);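 note: loss of thiazole orange fluorescence as the dye is displaced from duplex DNA; potency is the fitted concentration of half-maximal effect; 0% = ThO with dsDNA and no compound and -100% = ThO without dsDNA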
# EndoIV counter: Counterscreen for APE1 Inhibitors: qHTS Assay for Inhibitors of Endonuclease IV; shares compounds with APE1 inh-1; E. coli Endo IV, fluorogenic AP-site DNA cleavage; Potency, µM (series often up to 27.1 µM), without a hit: at the top dose activity change, negative = inhibition, usual class: inhibitors; actives 4% (n = 560); AID 2565, 2010;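 note: potency is the fitted concentration of half-maximal effect; plate controls were uninhibited enzyme wells for no effect and no enzyme buffer wells for full effect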
# APE1 inh-2: Confirmation qHTS Assay for Inhibitors of the Human Apurinic/apyrimidinic Endonuclease 1 (APE1); purified APE1, fluorogenic abasic-site DNA cleavage; actives 44% (n = 750); Potency, µM (doses to about 57.1 µM), for the others: at the top dose activity change, negative = inhibition, hits mostly inhibitors; shares compounds with APE1 inh-1; note: potency is the fitted concentration of half-maximal effect; % is set by controls: 0 for no effect and ±100 for the full control effect; nearly all actives have a fitted effect of over 30% in size
# APE1 FP: qHTS FP-Based Assay for Inhibitors of the Human Apurinic/apyrimidinic Endonuclease 1 (APE1). APE1 binding to TAMRA-labelled double-stranded DNA, fluorescence polarization displacement. shares compounds with APE1 inh-1. AID 2573, 2010. actives 7% (n = 480). Potency, µM (doses to about 28.5 µM), for the others: at the highest dose activity, negative = inhibition, hits mostly inhibitors; note: potency is the fitted concentration of half-maximal effect; % is set by controls: 0 for no effect and ±100 for the full control effect
# FEN1 inh-2: qHTS Assay for the Inhibitors of FEN1: Confirmatory Assay for Cherry-picked Compounds. shares compounds with FEN1 inh-1. FEN1 flap cleavage, TAMRA/BHQ2 fluorogenic DNA substrate. Potency, µM, most hits filed as inhibitors. actives 79% (n = 880). AID 720498, 2013; note: potency is the fitted concentration of half-maximal effect; nearly all actives have a fitted effect of over 60% in size
# Starred values were filed as active, the others as inactive; i = inactive; ? = inconclusive; . = not tested or not shown; [ ] = dose if it differs, or a comment. Unless noted, calls come from the whole dose curve; as a rule, active = well fitted curve in the direction sought with a large enough effect; inconclusive = small, poorly fitted or top-dose-only effect, or another doubt; inactive = no such curve, though single readings can be large; an effect the other way counts as inactive or inconclusive.
SMILES,FEN1 inh-1,APE1 inh-1,Tb PGK inh,TDP1 block,Tb PFK block,PI4K2A block,APE1 dye cs,EndoIV counter,APE1 inh-2,APE1 FP,others
Cc1ccc(NC(=O)CN2C(=O)S/C(=C/c3ccc(O)c([N+](=O)[O-])c3)C2=O)cc1C,?,?,?,79µM*,?,-3,.,.,?,.,
CCc1nc2ccc(C(=O)Nc3ccc(NC(C)=O)cc3)cc2nc1CC,2%,18%,-1%,3%,5%,0,.,.,.,.,
CCN=c1scc(C)n1/N=C/c1ccc(O)c(O)c1O,?,?,-10%,6%,-27%,-12,.,.,.,.,FEN1 inh-2=?
CN(C)CC1CCC/C(=C\c2ccc(OC(=O)/C=C/c3ccccc3)cc2)C1=O (configuration not stated),12%,.,-1%,.,.,5,.,.,.,.,
COc1ccc(/C=C/C(=O)NC(=S)Nc2ccc(C(=O)O)cc2)cc1,?,-12%,-14%,89µM*,1%,7,.,.,-13%,.,
N#C/C(=C\c1cc(O)c(O)c(O)c1)C(N)=O,?,3.5µM*,.,.,?,-9,4%,160%,?,1%,FEN1 inh-2=13*
CCCCNC(=O)C1CCCN1C(=O)Nc1cccc(C)c1 (configuration not stated),.,.,.,.,.,4,.,.,.,.,
CC(Sc1nc2sc3c(c2c(=O)n1-c1ccccc1)CCCC3)C(=O)O (configuration not stated),-3%,13%,-2%,-1%,2%,5,.,.,.,.,
C[N+]1(CC(=O)c2c3ccccc3cc3ccccc23)CCOCC1,9%,.,.,.,.,.,.,.,.,.,
CC(C)(C)N[S+](=O)([O-])c1cccc(-c2nnc(SCc3ccc(C(=O)O)cc3)n2-c2ccc(F)cc2)c1,.,26%,.,.,.,.,.,.,.,.,
CSc1nc(SCCO)c2sc3nc(-c4ccco4)c4c(c3c2n1)CC(C)(C)OC4,-1%,?,-2%,.,?,-17,.,.,.,.,
O=C1NC(=O)/C(=C/c2cccn2-c2ccc(P(=O)(O)O)cc2)N1,.,40%,.,.,.,.,.,.,.,.,
Nc1ncnc2c1ncn2Cc1c(F)cccc1Cl,.,.,.,.,.,-8,.,.,.,.,
O=C(Cn1c(=O)n(Cc2ccco2)c(=O)c2c3c(sc21)CCCCC3)c1ccccc1,5%,?,i,-14%,-13%,-25,?,-6%,-23%[24.4 µM],5%,
O=C1OC(c2ccccc2)(c2ccccc2)N2CCN(C(=O)NCc3ccc(F)cc3)CC12 (configuration not stated),.,.,.,0%,.,.,.,.,.,.,
CCOC(=O)c1cc2c(=Cc3ccc(N(C)C)cc3)c3ccccc3n2[n+]1C,22µM*,.,i,.,.,-51*,.,.,.,.,FEN1 inh-2=34*
N=C1/C(=C\c2ccc(-c3cccc(C(=O)O)c3)o2)C(=O)N=C2SC=C(c3ccccc3)N12,32µM*,40µM*,?,50µM*,0%,-3,.,.,40µM*,.,FEN1 inh-2=67*
Cc1cc(N)n(-c2ccc(C)c(C)c2)n1,13%,?,-9%,8%,4%,-8,.,.,.,.,
CONC(=O)C[C@@H](C#N)NC(=O)[C@@H]1CCCN1C(=O)[C@@H](NC(=O)c1ccc(N)c(Cl)c1)C(C)(C)C,.,.,.,-6%,.,.,.,.,.,.,
C=CCc1cccc2cc(C(=O)Nc3ccc(S(=O)(=O)Nc4nnc(CC)s4)cc3)c(=O)oc12,40µM*,?,?,50µM*,-3%,2,.,.,40µM*,.,FEN1 inh-2=85*
CC[C@@H](C)CCCCC(=O)N[C@@H](CCNCS(=O)(=O)O)C(=O)N[C@H](C(=O)N[C@@H](CCNCS(=O)(=O)O)C(=O)N[C@H]1CCNC(=O)[C@H]([C@@H](C)O)NC(=O)[C@H](CCNCS(=O)(=O)O)NC(=O)[C@H](CCNCS(=O)(=O)O)NC(=O)[C@H](CC(C)C)NC(=O)[C@@H](CC(C)C)NC(=O)[C@H](CCNCS(=O)(=O)O)NC1=O)[C@@H](C)O,.,9%,.,.,.,.,.,.,.,.,
Cc1c(Cl)cccc1N=Cc1ccc([N+](=O)[O-])s1,14µM*,?,-16%,2%,-7%,-22,?,3%,-8%[24.4 µM],10%,FEN1 inh-2=13*
O=C(OCCc1ccccc1)c1cc(O)c(O)c(O)c1,40µM*,-9%,-13%,1%,-22%,-3,.,.,.,.,FEN1 inh-2=38*
CC(=O)[C@]1(O)Cc2c(O)c3c(c(O)c2[C@@H](O[C@H]2C[C@H](N)[C@H](O)[C@H](C)O2)C1)C(=O)c1ccccc1C3=O,.,20µM*,i,10%[56.1 µM],.,-7,i,i,16µM*,2.8µM*,
Nc1nonc1-c1nc2ccccc2n1CC(=O)N/N=C/c1ccc(-c2cccc(C(=O)O)c2)o1,45µM*,?,?,14µM*,-22%,-4,-4%,-2%,13µM*,-4%,FEN1 inh-2=38*
CC(=O)Nc1sc2c(c1-c1nc3ccccc3s1)CCN(C(C)C)C2,?,13µM*,-5%,.,4%,2,6%,13µM*,3.5µM*,2.5µM*,FEN1 inh-2=12*
CCCCCCCCCCCCOC(=O)N1CCN(/[N+]([O-])=N/Oc2ccc([N+](=O)[O-])cc2[N+](C)=O)CC1,3%,.,.,.,.,.,.,.,.,.,
